Records with an inconclusive call do not appear. Calls of active or inactive are those of the source. Unless noted, calls come from the whole dose curve; as a rule, active = well fitted curve in the direction sought with a large enough effect; inconclusive = small, poorly fitted or top-dose-only effect, or another doubt; inactive = no such curve, though single readings can be large; an effect the other way counts as inactive or inconclusive.
Experiments:
[1] = Primary qHTS for inhibitors of La Crosse Virus (LACV) - induced cell death in SH-SY5Y cells (AID 1508616); note: potency is the fitted concentration of half-maximal effect
Method in brief: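 Protection against LACV-induced cell death is scored in SH-SY5Y cells exposed to compounds and virus (0.01 MOI) for 6 days. Data normalized to virus-infected DMSO wells and virus-free DMSO wells.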

[2] = biological target: Calcium and integrin-binding protein 1 (Homo sapiens) (UniProt Q99828); experiment: Primary qHTS for Identification of Calcium Integrin Binding Protein 1 (CIB1) Competitor (AID 1508620);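 note: GST tagged CIB1 binding a fluorescein labelled alphaIIb integrin peptide tracer; top concentration of the series differs between compounds; % is set by controls: 0 for no effect and ±100 for the full control effect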
Chain of Calcium and integrin-binding protein 1 (Homo sapiens) (Q99828 whole entry, looked up): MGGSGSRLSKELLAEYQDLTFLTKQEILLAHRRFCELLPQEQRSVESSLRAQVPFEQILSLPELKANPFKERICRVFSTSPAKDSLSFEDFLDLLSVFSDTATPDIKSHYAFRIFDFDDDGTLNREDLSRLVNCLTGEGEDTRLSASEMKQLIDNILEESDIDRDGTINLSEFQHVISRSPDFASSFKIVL
Method in brief: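 Fluorescence polarization competition: GST-tagged CIB1 (1 uM final) preincubated with compound 15 min at room temperature, then FITC-labelled alphaIIb peptide (100 nM final) added. After 15 min at room temperature, polarization read at Ex 480/Em 540.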

[3] = Counterscreen qHTS for small molecule stabilizers of the endoplasmic reticulum resident proteome: GLuc-NoTag assay (AID 1508627);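 note: SH-SY5Y cells given compound then 100 nM thapsigargin to empty ER calcium; series mostly up to about 76 µM; 0% = thapsigargin alone and -100% = DMSO vehicle control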
Method in brief: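 SH-SY5Y cells stably expressing constitutively secreted GLuc without SERCaMP tag, exposed to compound for 19 hr, then to 100 nM thapsigargin for 4 hr at 37C. Medium luciferase was read by coelenterazine luminescence without lysis.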

[4] = Confirmatory qHTS for small molecule stabilizers of the endoplasmic reticulum resident proteome: Secreted ER Calcium Modulated Protein (SERCaMP) assay (AID 1508628); note: series mostly up to about 76 µM; % is set by controls: 0 for no effect and ±100 for the full control effect; nearly all actives have a fitted effect of over 40% in size
Method in brief: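 SH-SY5Y cells stably expressing GLuc-SERCaMP, treated 16 h with compound (primary 1.53, 7.67, 38.3 uM; confirmation 11 concentrations, up to 76.6 uM), then 100 nM thapsigargin for 4 h. Secreted Gaussia luciferase in medium read by coelenterazine luminescence.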

[5] = Cell Viability qHTS for small molecule stabilizers of the endoplasmic reticulum resident proteome (AID 1508629); details: cell viability counter-screen, 100 nM thapsigargin for final 4 h;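 note: human SH-SY5Y neuroblastoma cells carrying the GLuc-SERCaMP reporter; compound exposure about 46 h in total before the viability read; % is set by controls: 0 for no effect and ±100 for the full control effect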
[6] = Primary qHTS for small molecule stabilizers of the endoplasmic reticulum resident proteome: Secreted ER Calcium Modulated Protein (SERCaMP) assay (AID 1508630); note: % is set by controls: 0 for no effect and ±100 for the full control effect
Method in brief: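 GLuc-SERCaMP-expressing SH-SY5Y cells, pretreated 16 h with compound, are challenged with thapsigargin to empty ER calcium stores; after 4 h, coelenterazine is added directly to the medium and luminescence is imaged.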

[7] = A High-Content qHTS Against Drug Library for the Identification of Small Molecules that Inhibit DYT1 Early Onset Primary Dystonia-Associated Cell Pathology (AID 1645839; calls by dose curve; note: series mostly up to about 46 µM)
Method in brief: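 Flp-In T-REx 293 cells with tetracycline-inducible EGFP-delE hTOR1A (WT EGFP-hTOR1A as reference), 800 cells/well; compound added with tetracycline, 48 h at 37 C. Fixed, permeabilized cells imaged; %pathology (punctate TorsinA) primary, cell count counterscreen.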

[8] = biological target: Single-stranded DNA cytosine deaminase (Homo sapiens) (UniProt Q9GZX7); experiment: Validation qHTS assay for inhibitors of Activation Induced Cytidine Deaminase (AID): AID signal (AID 1347429); note: % is set by controls: 0 for no effect and ±100 for the full control effect
Chain of Single-stranded DNA cytosine deaminase (Homo sapiens) (Q9GZX7 whole entry, looked up): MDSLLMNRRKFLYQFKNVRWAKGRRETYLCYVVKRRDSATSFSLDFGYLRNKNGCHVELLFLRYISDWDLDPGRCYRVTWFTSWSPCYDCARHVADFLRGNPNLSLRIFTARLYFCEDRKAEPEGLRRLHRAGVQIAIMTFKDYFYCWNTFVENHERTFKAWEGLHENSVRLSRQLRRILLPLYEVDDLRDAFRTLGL
Method in brief: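 Fluorescence at 540 nm excitation and 590 nm emission reports ssDNA cytosine deamination by AID, with UDG in the same well. Compound-treated reactions ran 4 hr at room temperature with DJC20/DJC23 substrate, followed by 30 min NaOH treatment.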

[9] = biological target: Calcium and integrin-binding protein 1 (Homo sapiens) (UniProt Q99828); experiment: Validation qHTS for Identification of Calcium Integrin Binding protein 1 (CIB1) Competitor (AID 1508618); note: % is set by controls: 0 for no effect and ±100 for the full control effect
Method in brief: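 Displacement of FITC-alphaIIb peptide (100 nM) from CIB1-GST (1 uM) is monitored by polarization in quantitative HTS format; buffer carries 5 mM CaCl2 and 125 mM NaCl at pH 7.4, incubations are at room temperature.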

CCn1cc(C(=O)O)c(=O)c2cc(F)c(N3CCNCC3)nc21
inactive: Potency [1] | outcome [2] | outcome [3] | Potency [4] | max response [5] 28.2% | Potency [6] | Potency [7]

CCCCS(=N)(=O)CCC(N)C(=O)O (stereo unspecified)
inactive: outcome [8] | Potency [1] | outcome [9] | outcome [2] | Potency [6]

CCN(CC)CCn1c(=O)c(Cc2ccc(OC)cc2)nc2ccccc21
inactive: outcome [8] | Potency [1] | outcome [9] | outcome [2] | Potency [6]

NC(=O)c1cccc(N)c1
inactive: outcome [8] | Potency [1] | outcome [9] | outcome [2] | Potency [6]

CC1=C(C(=O)O)N2C(=O)[C@@H](NC(=O)C(N)c3ccccc3)[C@H]2SC1 (stereo partly specified)
inactive: outcome [8] | Potency [1] | outcome [9] | outcome [2] | Potency [6]

NC(=O)c1ccc2[nH]ccc2c1
inactive: outcome [8] | Potency [1] | outcome [9] | outcome [2] | Potency [6]

COc1cc2nc(N3CCCN(C)CC3)nc(NC3CCN(Cc4ccccc4)CC3)c2cc1OC
inactive: outcome [8] | outcome [9] | outcome [2] | Potency [6]

Cc1noc(NS(=O)(=O)c2ccc(N)cc2)c1C
inactive: Potency [1] | outcome [2] | Potency [6] | Potency [7]

CCC(=O)O[C@]1(C(=O)CCl)[C@@H](C)C[C@H]2[C@@H]3CCC4=CC(=O)C=C[C@]4(C)[C@@]3(F)[C@@H](O)C[C@@]21C
inactive: Potency [1] | outcome [2] | Potency [6] | Potency [7]

CCCc1cc(C(N)=S)ccn1
inactive: Potency [1] | outcome [2] | Potency [6] | Potency [7]

CCCCCCNC(=O)n1cc(F)c(=O)[nH]c1=O
inactive: Potency [1] | outcome [2] | Potency [6] | Potency [7]

COc1ccc(C(=O)CC(=O)c2ccc(C(C)(C)C)cc2)cc1
inactive: Potency [1] | outcome [2] | Potency [6] | Potency [7]

CC(C)C[C@H](NC(=O)[C@H](CCc1ccccc1)NC(=O)CN1CCOCC1)C(=O)N[C@@H](Cc1ccccc1)C(=O)N[C@@H](CC(C)C)C(=O)[C@@]1(C)CO1
inactive: outcome [2] | Potency [6] | Potency [7]
active: Potency [1] 355 nM

O=c1cc(O)c(Cl)c[nH]1
inactive: Potency [1] | outcome [2] | Potency [6] | Potency [7]

CCC(=O)O[C@]1(C(=O)SCF)[C@H](C)C[C@H]2[C@@H]3C[C@H](F)C4=CC(=O)C=C[C@]4(C)[C@@]3(F)[C@@H](O)C[C@@]21C
inactive: Potency [1] | outcome [2] | Potency [6] | Potency [7]

COC(=O)Nc1nc2ccc(S(=O)c3ccccc3)cc2[nH]1 (stereo unspecified)
inactive: outcome [2] | Potency [6]
active: Potency [1] 355 nM
